Results reported in PubChem BioAssay AID1159580 (chemical genetic matrix, 2015).
Hit rate of the full screen: of about 5,500 compounds, about 2,000 (36%) were called active. Not shown: some 18% with an inconclusive outcome. Cut-off read from the data, not from the text of the source: active = normalized growth mostly below about 0.91 (no sharp cut-off); inconclusive = no clear call, values can overlap the other calls; inactive = mostly above about 0.92. The list shows a part of the results.

Test: chemical genetic growth profiling, strain panel (AID 1159580);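 note: tested at 20 µM; growth read once vehicle control cultures reached saturation at 30 °C; 1 = growth at the plate median or of vehicle wells; lower values mean less growth of the strain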
Conditions: growth OD

Measured: normalized growth

CCOC(=O)NNc1nncc2ccccc12
inactive: S. cerevisiae deletion strains, locus YJR066W, strain TOR1, hits give low values 0.978 | S. cerevisiae deletion strains, locus YJR075W, strain HOC1, hits give low values 0.997 | S. cerevisiae deletion strains, locus YKL009W, strain mrt4, hits give low values 0.986 | S. cerevisiae deletion strains, locus YKL068W, hits give low values 0.984 | S. cerevisiae deletion strains, locus YKL085W, strain MDH1 (second series), hits give low values 0.992 | S. cerevisiae deletion strains, locus YKL085W, strain MDH1, hits give low values 0.992 | S. cerevisiae deletion strains, locus YKL160W, strain elf1, hits give low values 1.02 | S. cerevisiae deletion strains, locus YKL190W, strain CNB1, hits give low values 0.998 | S. cerevisiae deletion strains, locus YKR001C, strain vps1, hits give low values 0.983 | S. cerevisiae deletion strains, locus YKR026C, strain gcn3, hits give low values 1.02 | S. cerevisiae deletion strains, locus YKR091W, strain srl3, hits give low values 1 | S. cerevisiae deletion strains, locus YLL001W, strain dnm1, hits give low values 0.986 | S. cerevisiae deletion strains, locus YLL026W, hits give low values 1 | S. cerevisiae deletion strains, locus YLL041C, strain sdh2, hits give low values 1.01 | S. cerevisiae deletion strains, locus YLR027C, strain aat2, hits give low values 1 | S. cerevisiae deletion strains, locus YLR039C, strain RIC1, hits give low values 1.03 | S. cerevisiae deletion strains, locus YLR058C, strain SHM2, hits give low values 0.992 | S. cerevisiae deletion strains, locus YLR102C, strain apc9, hits give low values 0.979 | S. cerevisiae deletion strains, locus YLR113W, strain HOG1, hits give low values 0.967 | S. cerevisiae deletion strains, locus YLR221C, strain rsa3, hits give low values 0.976 | S. cerevisiae deletion strains, locus YLR258W, strain gsy2, hits give low values 1.04 | S. cerevisiae deletion strains, locus YLR262C, strain YPT6 (second series), hits give low values 1.01 | S. cerevisiae deletion strains, locus YLR262C, strain YPT6, hits give low values 1.02 | S. cerevisiae deletion strains, locus YLR268W, strain sec22, hits give low values 0.968 | S. cerevisiae deletion strains, locus YLR320W, strain mms22, hits give low values 0.92 | S. cerevisiae deletion strains, locus YLR330W, strain CHS5, hits give low values 0.992 | S. cerevisiae deletion strains, locus YLR342W, strain FKS1 (second series), hits give low values 0.973 | S. cerevisiae deletion strains, locus YLR342W, strain FKS1, hits give low values 1.03 | S. cerevisiae deletion strains, locus YLR357W, strain rsc2, hits give low values 1.06 | S. cerevisiae deletion strains, locus YLR370C, strain arc18, hits give low values 1.02 | S. cerevisiae deletion strains, locus YLR371W, strain rom2, hits give low values 0.977 | S. cerevisiae deletion strains, locus YLR384C, strain iki3, hits give low values 0.989 | S. cerevisiae deletion strains, locus YLR418C, strain cdc73, hits give low values 0.957 | S. cerevisiae deletion strains, locus YML016C, strain PPZ1, hits give low values 0.991 | S. cerevisiae deletion strains, locus YML032C, strain rad52, hits give low values 0.97 | S. cerevisiae deletion strains, locus YML120C, strain ndi1, hits give low values 0.992 | S. cerevisiae deletion strains, locus YML124C, strain tub3, hits give low values 0.983 | S. cerevisiae deletion strains, locus YMR058W, strain fet3, hits give low values 1.01 | S. cerevisiae deletion strains, locus YMR078C, strain ctf18, hits give low values 0.983 | S. cerevisiae deletion strains, locus YMR125W, strain sto1, hits give low values 1.03 | S. cerevisiae deletion strains, locus YMR129W, hits give low values 0.988 | S. cerevisiae deletion strains, locus YMR205C, strain PFK2, hits give low values 0.993 | S. cerevisiae deletion strains, locus YMR223W, strain ubp8, hits give low values 0.972 | S. cerevisiae deletion strains, locus YMR231W, strain pep5, hits give low values 0.997 | S. cerevisiae deletion strains, locus YMR307W, strain GAS1, hits give low values 0.972 | S. cerevisiae deletion strains, locus YNL067W, strain RPL9B, hits give low values 1.01 | S. cerevisiae deletion strains, locus YNL071W, strain lat1, hits give low values 1.01 | S. cerevisiae deletion strains, locus YNL128W, strain TEP1, hits give low values 0.967 | S. cerevisiae deletion strains, locus YNL183C, strain NPR1, hits give low values 0.934 | S. cerevisiae deletion strains, locus YNL209W, strain ssb2, hits give low values 1.01 | S. cerevisiae deletion strains, locus YNL233W, strain BNI4, hits give low values 0.998 | S. cerevisiae deletion strains, locus YNL248C, strain rpa49, hits give low values 1.06 | S. cerevisiae deletion strains, locus YNL250W, strain rad50, hits give low values 0.995 | S. cerevisiae deletion strains, locus YNL271C, strain bni1, hits give low values 0.973 | S. cerevisiae deletion strains, locus YNL298W, strain CLA4, hits give low values 0.985 | S. cerevisiae deletion strains, locus YNL307C, strain MCK1, hits give low values 0.977 | S. cerevisiae deletion strains, locus YNL322C, strain KRE1 (second series), hits give low values 1.05 | S. cerevisiae deletion strains, locus YNL322C, strain KRE1, hits give low values 0.998 | S. cerevisiae deletion strains, locus YNR049C, strain mso1, hits give low values 1 | S. cerevisiae deletion strains, locus YNR052C, strain pop2, hits give low values 0.966 | S. cerevisiae deletion strains, locus YOL006C, strain TOP1, hits give low values 1.02 | S. cerevisiae deletion strains, locus YOL012C, strain htz1 1.25 | S. cerevisiae deletion strains, locus YOL147C, strain pex11, hits give low values 0.98 | S. cerevisiae deletion strains, locus YOR001W, strain rrp6, hits give low values 0.97 | S. cerevisiae deletion strains, locus YOR061W, strain CKA2, hits give low values 0.986 | S. cerevisiae deletion strains, locus YOR069W, strain VPS5, hits give low values 0.986 | S. cerevisiae deletion strains, locus YOR070C, strain gyp1, hits give low values 1.01 | S. cerevisiae deletion strains, locus YOR080W, strain dia2, hits give low values 1.02 | S. cerevisiae deletion strains, locus YOR083W, strain WHI5, hits give low values 0.99 | S. cerevisiae deletion strains, locus YOR106W, strain vam3, hits give low values 1.05 | S. cerevisiae deletion strains, locus YOR136W, strain idh2, hits give low values 0.981 | S. cerevisiae deletion strains, locus YOR144C, strain elg1, hits give low values 0.983 | S. cerevisiae deletion strains, locus YOR184W, strain ser1, hits give low values 0.98 | S. cerevisiae deletion strains, locus YOR231W, strain MKK1, hits give low values 0.952 | S. cerevisiae deletion strains, locus YOR265W, strain rbl2, hits give low values 0.992 | S. cerevisiae deletion strains, locus YOR270C, strain vph1, hits give low values 1.06 | S. cerevisiae deletion strains, locus YOR290C, strain snf2, hits give low values 1.05 | S. cerevisiae deletion strains, locus YOR316C, strain cot1, hits give low values 0.976 | S. cerevisiae deletion strains, locus YPL051W, strain arl3, hits give low values 1.02 | S. cerevisiae deletion strains, locus YPL055C, strain LGE1, hits give low values 1.04 | S. cerevisiae deletion strains, locus YPL078C, strain atp4, hits give low values 1.07 | S. cerevisiae deletion strains, locus YPL106C, strain sse1, hits give low values 1.04 | S. cerevisiae deletion strains, locus YPL240C, strain hsp82, hits give low values 1.01 | S. cerevisiae deletion strains, locus YPL241C, strain CIN2, hits give low values 0.993 | S. cerevisiae deletion strains, locus YPL256C, strain CLN2, hits give low values 0.955 | S. cerevisiae deletion strains, locus YPR119W, strain clb2, hits give low values 0.975 | S. cerevisiae deletion strains, locus YPR141C, strain kar3, hits give low values 0.973 | S. cerevisiae deletion strains, locus YPR163C, strain tif3, hits give low values 0.969 | S. cerevisiae deletion strains, locus YPR167C, strain met16, hits give low values 0.975 | S. cerevisiae deletion strains, strain wtn01, hits give low values 1.01 | S. cerevisiae strains, strain wild type, hits give low values 1
